According to PubChem BioAssay (EPA / NIEHS):
Active and inactive are the calls of the source. How the source made its calls: active means hit-call score of the fitted dose curve at least 0.9, where 1 is the maximum; inactive means score below 0.9.

How the values were obtained:
[1] = ATG_RORE_CIS: Attagene CIS-FACTORIAL HepG2 Assay for human RAR-related Orphan Receptor Element (RORE) (AID 2282959); conditions: HepG2 Attagene cis-factorial RORE reporter, mRNA; actives raise or lower the signal
Procedure, shortened: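 Multiplexed reporter assay measuring mRNA induction from a cis promoter element in transiently transfected HepG2 cells after 24 h treatment. Detection via RT-PCR and capillary electrophoresis fluorescence; DMSO serves as baseline.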

[2] = ATG_Sox_CIS: Attagene CIS-FACTORIAL HepG2 Assay for human SRY-box transcription factor (SOX) (AID 2282960); conditions: HepG2 Attagene cis-factorial SOX reporter, mRNA; actives raise or lower the signal
Procedure, shortened: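 Cells were transfected with reporter constructs under cis-regulatory promoters, then exposed to chemicals for 24 h. Reporter transcripts were quantified by fluorescence after RT-PCR and capillary electrophoresis; activity was fitted in both directions against DMSO.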

[3] = biological target: Transcription factor Sp1 (Homo sapiens) (UniProt P08047); experiment: ATG_Sp1_CIS: Attagene CIS-FACTORIAL HepG2 Assay for human Specificity Protein 1 (Sp1) (AID 2282961); conditions: HepG2 Sp1 cis-reporter transcription, actives raise or lower the signal
Transcription factor Sp1 (Homo sapiens), sequence (P08047 whole entry, looked up): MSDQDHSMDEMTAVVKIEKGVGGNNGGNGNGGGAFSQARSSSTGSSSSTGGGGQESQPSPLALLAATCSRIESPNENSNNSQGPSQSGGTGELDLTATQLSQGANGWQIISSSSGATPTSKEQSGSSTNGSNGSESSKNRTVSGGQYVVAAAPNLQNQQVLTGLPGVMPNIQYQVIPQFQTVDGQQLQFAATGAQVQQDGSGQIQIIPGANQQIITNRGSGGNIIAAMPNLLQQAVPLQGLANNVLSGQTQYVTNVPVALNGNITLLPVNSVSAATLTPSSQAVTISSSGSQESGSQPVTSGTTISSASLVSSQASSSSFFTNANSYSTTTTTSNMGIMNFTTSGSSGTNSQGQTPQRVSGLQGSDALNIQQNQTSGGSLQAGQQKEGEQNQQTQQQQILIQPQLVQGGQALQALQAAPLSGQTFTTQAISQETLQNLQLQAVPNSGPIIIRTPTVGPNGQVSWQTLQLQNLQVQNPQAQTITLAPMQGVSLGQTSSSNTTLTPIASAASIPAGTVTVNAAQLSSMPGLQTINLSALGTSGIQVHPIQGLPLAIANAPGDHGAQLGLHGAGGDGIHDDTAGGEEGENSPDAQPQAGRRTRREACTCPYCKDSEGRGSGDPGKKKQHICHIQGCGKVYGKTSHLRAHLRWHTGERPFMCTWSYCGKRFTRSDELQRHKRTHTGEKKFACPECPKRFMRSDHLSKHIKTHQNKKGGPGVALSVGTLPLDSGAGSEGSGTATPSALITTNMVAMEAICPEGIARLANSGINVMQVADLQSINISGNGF
Procedure, shortened: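 Measures mRNA induction of an Sp1-linked reporter in HepG2 cells 24 h post-dosing. Multiplexed reporters read by RT-PCR and capillary electrophoresis; DMSO serves as negative control and baseline.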

[4] = ATG_SREBP_CIS: Attagene CIS-FACTORIAL HepG2 Assay for human Sterol Regulatory Element Binding (SREBP) (AID 2282962); conditions: HepG2 Attagene cis-factorial SREBP reporter, mRNA; actives raise or lower the signal
Procedure, shortened: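 Transfected HepG2 (cis-regulated reporter library, endogenous TFs) → compound 24 h → total RNA → oligo(dT) RT → reporter-specific PCR → FAM primer extension, HpaI cut → CE fluorescence. Fit bidirectional vs DMSO.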

[5] = biological target: Signal transducer and activator of transcription 3 (Homo sapiens) (UniProt P40763); experiment: ATG_STAT3_CIS: Attagene CIS-FACTORIAL HepG2 Assay for human Signal Transducer and Activator of Transcription 3 (STAT3) (AID 2282963); conditions: HepG2, Attagene cis-factorial STAT3 reporter transcription; actives raise or lower the signal
Signal transducer and activator of transcription 3 (Homo sapiens), sequence (P40763 whole entry, looked up): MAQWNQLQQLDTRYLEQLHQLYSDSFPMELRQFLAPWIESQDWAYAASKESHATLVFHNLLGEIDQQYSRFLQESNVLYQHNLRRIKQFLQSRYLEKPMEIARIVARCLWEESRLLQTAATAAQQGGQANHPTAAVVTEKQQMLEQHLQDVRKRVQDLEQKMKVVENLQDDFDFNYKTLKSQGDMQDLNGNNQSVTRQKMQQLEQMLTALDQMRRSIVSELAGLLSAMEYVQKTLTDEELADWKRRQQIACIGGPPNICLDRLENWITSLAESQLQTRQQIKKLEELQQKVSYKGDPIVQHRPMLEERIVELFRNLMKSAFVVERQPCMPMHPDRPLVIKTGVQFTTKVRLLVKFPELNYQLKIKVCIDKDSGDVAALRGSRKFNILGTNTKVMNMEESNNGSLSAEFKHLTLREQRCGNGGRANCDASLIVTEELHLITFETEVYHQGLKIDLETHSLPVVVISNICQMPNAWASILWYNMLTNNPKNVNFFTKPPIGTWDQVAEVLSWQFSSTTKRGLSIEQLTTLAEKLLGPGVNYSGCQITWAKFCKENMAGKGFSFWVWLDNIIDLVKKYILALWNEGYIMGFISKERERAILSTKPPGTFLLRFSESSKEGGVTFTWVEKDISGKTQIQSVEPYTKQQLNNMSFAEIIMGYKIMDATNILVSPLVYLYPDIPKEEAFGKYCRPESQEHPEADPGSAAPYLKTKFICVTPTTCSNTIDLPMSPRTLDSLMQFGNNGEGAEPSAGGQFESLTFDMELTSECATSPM
Procedure, shortened: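 Endogenous STAT3-responsive cis-element activity was read in transiently transfected HepG2 cells after 24 h treatment. Reporter transcripts were quantified via RT-PCR and capillary electrophoresis, with DMSO as negative control and bidirectional curve fitting.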

[6] = ATG_TA_CIS: Attagene CIS-FACTORIAL HepG2 Assay for human TA Basal Promoter (AID 2282964); conditions: HepG2 Attagene CIS-factorial TA basal promoter reporter; actives raise or lower the signal
Procedure, shortened: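 HepG2 cells transiently transfected with multiplexed cis-promoter reporter units, dosed 24 h. Reporter mRNA measured by RT-PCR, 6-FAM labelling, HpaI digestion and capillary electrophoresis; bidirectional fit versus DMSO baseline, serving as background control.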

[7] = ATG_TCF_b_cat_CIS: Attagene CIS-FACTORIAL HepG2 Assay for human T-Cell-Factor with beta-catenin (TCF/b-cat) (AID 2282965); conditions: HepG2 TCF/beta-catenin cis-reporter transcription, actives raise or lower the signal
Procedure, shortened: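 Endogenous transcription factor activity is captured through cis-promoter reporter constructs transiently introduced into human HepG2 liver cells. Induced reporter mRNA is measured after 24 h and fitted bidirectionally relative to DMSO.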

[8] = ATG_TAL_CIS: Attagene CIS-FACTORIAL HepG2 Assay for human TAL Basal Promoter (AID 2282966); conditions: HepG2 Attagene cis-factorial TAL promoter reporter; actives raise or lower the signal;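 further: background control endpoint measuring basal TAL promoter reporter mRNA not a specific factor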
Procedure, shortened: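 HepG2 cells were transiently transfected with promoter-driven multiplexed reporter units and dosed for 24 h. Reporter mRNA was measured by RT-PCR with capillary electrophoresis fluorescence; bidirectional fits used DMSO as baseline, serving as a background control.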

[9] = ATG_TGFb_CIS: Attagene CIS-FACTORIAL HepG2 Assay for human Transforming Growth Factor (TGF) (AID 2282967); conditions: HepG2 Attagene CIS TGFb reporter, mRNA transcription; actives raise or lower the signal
Procedure, shortened: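 HepG2 cells transiently transfected with cis-promoter-driven multiplexed reporter units; 24 h compound exposure. Reporter mRNA measured by RT-PCR, 6-FAM labeling, HpaI digestion and capillary electrophoresis; bidirectional fit versus DMSO baseline.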

[10] = ATG_VDRE_CIS: Attagene CIS-FACTORIAL HepG2 Assay for human Vitamin D Receptor Element (VDRE) (AID 2282968); conditions: HepG2 VDRE cis-reporter transcription, actives raise or lower the signal
Procedure, shortened: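 Reporter mRNA induction, quantified by capillary electrophoresis of fluorescently labelled RT-PCR products, was read 24 h after dosing HepG2 cells carrying transiently transfected cis-regulated reporter units; gain or loss relative to DMSO.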

Measured: AC50

C=CC(=O)OCCC(F)(F)C(F)(F)C(F)(F)C(F)(F)C(F)(F)C(F)(F)C(F)(F)C(F)(F)F
inactive: all assays above

O=C(OC(=O)C(F)(F)C(F)(F)F)C(F)(F)C(F)(F)F
inactive: all assays above

Cc1ccc(C(=O)c2ccccc2)cc1
inactive: all assays above

CCCCCCc1ccc(N)cc1
active: [7] 5.73 µM
inactive: all other assays above

FC(F)(F)C(F)(F)C(F)(F)Br
inactive: all assays above

C=CC(=O)OCC(CO)(COCC(COC(=O)C=C)(COC(=O)C=C)COC(=O)C=C)COC(=O)C=C
inactive: [5] | [6] | [8] | [9]
active: [1] 2.71 µM | [2] 5.94 µM | [3] 3.37 µM | [4] 2.85 µM | [7] 0.426 µM | [10] 0.722 µM

Cc1ccc2ccc3ccc(C)cc3c2c1
inactive: all assays above

FC(OC(F)(F)C(F)(F)C(F)(F)F)C(F)(F)F (stereo not given)
inactive: all assays above

CCCCCCCCCCCCCCCC(=O)OC
inactive: all assays above

O=C(O)c1cccc(C(=O)O)n1
inactive: all assays above

c1ccc(CNc2ncnc3c2ncn3C2CCCCO2)cc1 (stereo not given)
active: [10] 22.9 µM
inactive: all other assays above

O=C(Nc1ccc(Cl)c(Cl)c1)c1cc(Cl)cc(Cl)c1O
active: [1] 0.903 µM | [7] 33.4 µM | [10] 2.27 µM
inactive: all other assays above

OCC1CCC(CO)CC1 (stereo not given)
inactive: all assays above

COCN(COC)c1nc(N(COC)COC)nc(N(COC)COC)n1
inactive: all assays above

CC=O
inactive: all assays above

FC1(F)C=CC(F)(F)C1(F)F
inactive: all assays above

FC(F)(F)N1C(F)(F)C(F)(F)OC(F)(F)C1(F)F
inactive: all assays above

FCOC(C(F)(F)F)C(F)(F)F
inactive: all assays above

Cc1cc(C(=C2C=CC(=Nc3ccc(S(=O)(=O)O)cc3)C=C2)c2ccc(Nc3ccc(S(=O)(=O)O)cc3)cc2)cc(S(=O)(=O)O)c1N
inactive: all assays above

O=C(c1ccccc1)c1ccccc1
inactive: all assays above

COc1ccc(C#N)cc1
inactive: all assays above

NNc1nc(-c2ccc([N+](=O)[O-])cc2)cs1
inactive: all assays above

CCCCN(C)C
inactive: all assays above
